# Screening results deposited in PubChem by National Center for Advancing Translational Sciences (NCATS).
# A selection: hits, their analogues and other compounds. The true share with any hit is near 12%.
# JMJD2A Tudor: JMJD2A Tudor domain (human) inhibition. O75164. AlphaScreen JMJD2A-Tudor / H3K4me3 peptide binding. Potency, µM (titrated, usually from 114 µM), for inactives: at the top dose activity change, negative = inhibition, hits mostly inhibitors. 390,000 tested, 4.4% active; also: % is scaled to controls: 0 for no effect and ±100 for the full control effect; nearly all actives have a fitted effect of over 50% in size
# Target sequence (O75164 whole entry, looked up, the tested form may be a part): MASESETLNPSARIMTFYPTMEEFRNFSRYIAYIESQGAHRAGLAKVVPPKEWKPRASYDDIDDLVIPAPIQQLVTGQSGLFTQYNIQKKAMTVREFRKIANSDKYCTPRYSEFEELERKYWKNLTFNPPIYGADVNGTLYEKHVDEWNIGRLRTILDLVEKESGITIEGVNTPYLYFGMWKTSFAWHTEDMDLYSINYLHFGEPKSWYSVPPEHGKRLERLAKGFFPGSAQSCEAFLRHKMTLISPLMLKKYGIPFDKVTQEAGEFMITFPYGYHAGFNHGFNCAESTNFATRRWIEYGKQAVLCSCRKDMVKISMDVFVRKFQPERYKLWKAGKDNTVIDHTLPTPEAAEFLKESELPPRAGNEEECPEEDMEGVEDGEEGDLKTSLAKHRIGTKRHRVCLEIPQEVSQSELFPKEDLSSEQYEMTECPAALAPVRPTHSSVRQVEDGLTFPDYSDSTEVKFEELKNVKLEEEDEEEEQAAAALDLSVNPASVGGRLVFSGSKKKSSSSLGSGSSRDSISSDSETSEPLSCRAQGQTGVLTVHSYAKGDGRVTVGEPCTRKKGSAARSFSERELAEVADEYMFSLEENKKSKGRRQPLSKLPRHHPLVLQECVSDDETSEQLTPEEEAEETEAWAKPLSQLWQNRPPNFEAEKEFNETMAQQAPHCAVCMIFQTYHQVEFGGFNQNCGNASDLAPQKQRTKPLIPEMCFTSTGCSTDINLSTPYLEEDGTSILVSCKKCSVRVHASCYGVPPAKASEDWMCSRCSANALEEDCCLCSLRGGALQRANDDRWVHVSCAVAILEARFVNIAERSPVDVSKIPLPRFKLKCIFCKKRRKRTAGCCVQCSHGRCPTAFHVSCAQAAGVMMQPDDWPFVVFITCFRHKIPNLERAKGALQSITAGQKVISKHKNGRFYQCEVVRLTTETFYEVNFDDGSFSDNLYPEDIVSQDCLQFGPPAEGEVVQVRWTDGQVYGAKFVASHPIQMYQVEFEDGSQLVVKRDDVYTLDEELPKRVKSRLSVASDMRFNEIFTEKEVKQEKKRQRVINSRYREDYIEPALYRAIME
# Sfp inh: blocks B. subtilis Sfp PPTase activity; Q9F4F7; Biochemical Sfp PPTase activity, qHTS; Potency, µM, for the others: largest response in the series, negative = inhibition, usual class: inhibitors; 310,000 tested, 3.5% active;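 also: the enzyme is Sfp with the accession as filed and its product quenches rhodamine fluorescence; 0% = enzyme reaction without inhibitor and -100% = no enzyme wells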
#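 After 15 min at room temperature with compound, 15 nM Sfp received 5 uM rhodamine-CoA plus 12.5 uM BHQ-2-ybbR (50 mM Hepes pH 7.6, 10 mM MgCl2). Rate came from the fluorescence difference over 30 min, ex 525/em 598 nm.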
# BAZ2B block: blocks human BAZ2B. AlphaScreen BAZ2B-H3K14Ac peptide displacement. Potency, µM (series often up to 114 µM), for the others: at the top dose activity change, negative = inhibition, usual class: inhibitors. 360,000 tested, 4.4% active; also: % is scaled to controls: 0 for no effect and ±100 for the full control effect; nearly all actives have a fitted effect of over 60% in size
#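 AlphaScreen displacement: compounds (up to 110uM) incubated 30 min at room temperature with a preformed 50 nM BAZ2B/50 nM biotinylated H3K14Ac peptide complex in PBS pH 7.4 with Tween-20. Donor and acceptor beads at 10 ug/mL final added, 20 min light-protected before reading.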
# HP1b binding inh: HP1-beta chromodomain-methylated histone interaction inhibition | 390,000 tested, 0.56% active | P83916 | AlphaScreen HP1-beta / biotin-H3K9me3 peptide binding | AID 540317 | Potency, µM (titrated, usually from 114 µM), for the others: at the highest dose activity change, negative = inhibition, most hits filed as inhibitors; also: nearly all actives have a fitted effect of over 70% in size
#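 AlphaScreen: HP1-beta (50 nM) preformed 30 min with biotin-H3(1-18)K9me3 peptide (50 nM) in PBS pH 7.4, 0.01% Tween-20. Compound added for 30 min at RT, then streptavidin donor/nickel chelate acceptor beads (10 ug/mL) for 30 min.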
# L3MBTL1 inh: blocks human L3MBTL1; Q9Y468; AlphaScreen L3MBTL1–H3K9me1 peptide binding; Potency, µM (doses to about 57.1 µM), without a hit: at the top dose activity, negative = inhibition, most hits filed as inhibitors; 230,000 tested, 0.66% active; AID 485360; also: % is scaled to controls: 0 for no effect and ±100 for the full control effect; nearly all actives have a fitted effect of over 60% in size
#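 AlphaScreen proximity signal between nickel-chelate acceptor and streptavidin donor beads (final 10 ug/mL) reports binding of 50 nM L3MBTL1 to 75 nM biotin-H3 K9me1 peptide; complex incubated with compounds 30 min at room temperature; cefsulodin titration as control.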
# G9a inh: blocks human histone lysine methyltransferase G9a; 350,000 tested, 8.8% active; Q96KQ7; G9a H3K9 monomethylation, AlphaScreen, 2 h; Potency, µM (titrated, usually from 102 µM), for the others: top-dose activity, negative = inhibition, usual class: inhibitors; also: % is scaled to controls: 0 for no effect and ±100 for the full control effect; nearly all actives have a fitted effect of over 75% in size
#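 Enzyme 20 nM + cpd, 15 min RT; add b-H3K9 pep 500 nM / SAM 20 uM; 2 h RT; anti-H3K9me1 Ab 0.5 ug/mL + SA donor / anti-rabbit acceptor beads 20 ug/mL each, 10 min; AlphaScreen read.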
# * marks the source's active call; other numbers are inactive results; ? = inconclusive; . = no result given; [ ] = another dose, or the depositor's remark. Calls follow the shape of the dose curve; as a rule, active = well fitted curve in the direction sought with a large enough effect; inconclusive = small, poorly fitted or top-dose-only effect, or another doubt; inactive = no such curve, though single readings can be large; an effect the other way counts as inactive or inconclusive. Potency is read from the fitted curve at half-maximal effect.
SMILES,JMJD2A Tudor,Sfp inh,BAZ2B block,HP1b binding inh,L3MBTL1 inh,G9a inh
COC(=O)c1c(NC(NC(=O)C(C)(C)C)C(Cl)(Cl)Cl)sc2c1CCC2 (stereo not drawn),-22%,?,-19%,-6%,1%,?
NNC1=N[C@H]2CS(=O)(=O)C[C@H]2S1,8.9µM*,0%,-5%,10%,2%,9%[59 µM]
COc1ccc(NC(=O)CCC(=O)Nc2nnc(C3CCCCC3)s2)c(OC)c1,-10%,?,-11%,27%,.,71µM*
N=c1sccn1CC(=O)Nc1ccc(SC(F)F)cc1,-24%,-22%,-17%,2%,1%,50µM*
CC1(C)CC(=O)C(CC2CCCCC2=O)C(=O)C1 (stereo not drawn),-20%,12%,1%,36%,5%,31%[59 µM]
S=C(Nc1cccnc1)Nc1cccc2cnccc12,-12%,11µM*,.,-7%,-8%,35µM*
CCOCCCNC(=O)c1ccc(NC(=O)N2CCCCc3ccccc32)cc1,-9%,.,-3%,25%,.,13%[59 µM]
CCC(=O)N1CCc2cc(Br)cc(S(=O)(=O)CCC(=O)N(CC)CC)c21,-13%,13%,-1%,25%,17%,6%
COc1ccc(OC)c(NC(=O)c2cc3c(=O)oc4ccccc4c3s2)c1,-12%,.,-2%,30%,.,2%[59 µM]
Cc1ccc2oc(C(=O)N(C)Cc3ccc(C)o3)c(C)c2c1,?,10µM*,-16%[57.1 µM],-14%,.,8.9µM*
COc1cc(/C=C2/C(=N)N3C(=NC2=O)SN=C3S(=O)(=O)C(C)C)ccc1OS(=O)(=O)c1ccccc1,.,56µM*,?,.,.,1%[59 µM]
CCN(CC)CCN1C(=O)C(=O)/C(=C(/O)c2ccncc2)C1c1ccccc1F (stereo not drawn),-19%,-15%,2%,14%,-1%,79µM*
Cc1ccc(C(c2nnnn2CC2CCCO2)N2CCN(C(=O)c3ccco3)CC2)cc1 (stereo not drawn),-4%,10%,-35%,41%,-3%,76%[59 µM]
COc1ccc(C(C)=O)cc1CSc1nc2cc(C(=O)O)ccc2c(=O)n1Cc1ccccc1,-31%,-8%,50µM*,15%,-5%,?
Cc1ccc(-n2c(O)cnc2Nc2nc(C)cc(C)n2)cc1,?,-14%,-37%,9%,-4%,48%[12.7 µM]
COCCNC(=O)c1[nH]c2cc(C)ccc2c1Sc1ccc(Cl)cc1,-20%,.,-12%,2%,.,-26%[59 µM]
Cc1oc(/N=C/c2ccc(Cl)cc2Cl)c(C#N)c1C,-14%,4%,-3%,22%,1%,45µM*
CC1=C(C(=O)Nc2cccnc2)C(c2ccc(F)cc2)n2nc(-c3cccc(C)c3)nc2N1 (stereo not drawn),-18%,.,0%,19%,.,4%[59 µM]
COc1ccccc1/C=C/C(=O)NNC(=O)c1cc(C)oc1C,-17%,.,-7%,22%,-18%,-32%
O=C(O)c1ccc(COc2ccc(CO)cc2Cl)cc1,-34%,13%,-26%,14%,.,-34%[12.7 µM]
Cc1nc(N)sc1N=Nc1ccccc1C(F)(F)F,50µM*,14%,28µM*,35µM*,.,40µM*
Cc1cc(C)c(NC(=O)Cn2nnc(-c3nc(-c4ccncc4)no3)c2N)c(C)c1,3%,.,-11%,27%,.,?
Cc1[nH]c2ccc(-c3n[nH]c(=S)n3-c3ccccc3)cc2c1C,56µM*,-11%,-10%,?,-7%,1.6µM*
CC(C)NS(=O)(=O)c1cc(F)ccc1CN1C(=O)c2cccnc2C1=O,?,4%,?,32%,.,-36%[12.7 µM]
Cc1ccc(N2CC(C(=O)N3CCC(C(=O)Nc4nnc(C(C)C)s4)CC3)CC2=O)cc1 (stereo not drawn),-4%,-14%,12%,-14%,.,45µM*
SMILES,JMJD2A Tudor,Sfp inh,BAZ2B block,HP1b binding inh,L3MBTL1 inh,G9a inh
Cc1ccc(S(=O)(=O)c2cc(Nc3ccccc3)ccc2O)cc1,?,.,50µM*,-11%,?,17%[2.33 µM]
COC(=O)C1=C(C(=O)OC)[C@@H]2N(Cc3ccccc3)c3ccccc3[C@@]23C[C@@H](C(=O)OC)N(S(=O)(=O)c2cccs2)C3=N1,.,-14%,.,.,.,.
CSCC[C@@H](C(=O)Nc1cccc(F)c1)N1Cc2ccccc2C1=O,-24%,.,-34%,26%,.,18µM*
COc1ccc(C2/C=C\CN(CC(C)C)CC(=O)N2Cc2cccc(F)c2)cc1 (stereo not drawn),-36%,?,.,34%,0%,32µM*
Cc1ccc(NC(=O)CNCc2cccs2)c(Br)c1,-1%,5%,-4%,103%,6%,?
COc1ccc(C(CC(=O)NCc2ccccc2)Sc2n[nH]c(-c3ccccc3)n2)cc1 (stereo not drawn),-9%,9%,4%,43%,17%,1%
N=c1c2c(-c3ccccc3)c(-c3ccccc3)n(Cc3ccco3)c2ncn1CCCn1ccnc1,?,-7%,?,-23%,-14%,?
Cc1ccc(C=C2C(=O)c3ccccc3C2=O)s1,?,?,16µM*,?,.,?
O=C(O)c1cccc(N/N=C/c2ccc(OC(F)(F)F)cc2)c1,?,-1%,?,4%,.,14µM*
O=c1[nH]c(SCc2ccccc2)ncc1S(=O)(=O)c1ccccc1,-18%,.,.,25%,.,.
Cc1nn(C(=O)c2cccc(F)c2)c(C)c1S(=O)(=O)N1CCCCCC1,29%,.,-1%,49%[57 µM],.,-31%[59 µM]
Cc1ccc(/C=N/NC(=O)Cn2cnc3c2c(=O)n(C)c(=O)n3C)s1,-11%,35%,6%,20%,-10%,4%[59 µM]
Cc1ccc(N2CC(NC(=O)C3CCCC3)CC2=O)cc1C (stereo not drawn),-13%,.,-1%,9%,.,5%[59 µM]
O=C(C[n+]1ccccc1)N/N=C/c1cc(Br)ccc1O,22µM*,17%,10µM*,38%,.,0%
CCCCc1nn2c(=O)cc(COC(=O)c3cccc(NC(=O)CCc4ccccc4)c3)nc2s1,4%,.,-2%,35%,.,5%[12.7 µM]
Cc1cc(C)cc(OC(=O)c2snnc2C)c1,62%,.,36%,79%,.,-46%[59 µM]
CCCCN(C(=O)Cn1nnc2ccccc21)C(C(=O)NCc1ccco1)c1ccncc1 (stereo not drawn),-17%,50µM*,-2%,41%,5%,?
Cc1ccccc1NC(=O)CN1C(=O)S/C(=C\c2cccn2-c2cccc(C(=O)O)c2)C1=O,79µM*,-20%,56µM*,?,?,?
COc1ccc(-n2c(Cc3cccn3C)nnc2SCC(=O)Nc2ccccc2OC)cc1,-34%,9%,?,18%,-14%,45µM*
COCC(=O)N(Cc1ccco1)c1nnc(C2CCOC2)s1 (stereo not drawn),-1%,1%,13%,37%,.,79µM*
